# Screening results (PubChem)
# HT1080 IDH1KD tx = qHTS for induction of synthetic lethality in tumor cells producing 2HG: qHTS for the HT-1080-IDH1KD cell line. Potency, µM (top dose mostly 46.1 µM), for inactives: top-dose activity, negative = toxicity, hits mostly cytotoxic. actives 2% (n = 360,000). AID 686971, 2013. HT-1080 IDH1 knockdown viability, ATP luminescence, 48 h;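 further: potency means the concentration at half of the fitted maximal effect; 0% = DMSO wells and -100% = cell-free medium wells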
#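 Viability of IDH1-knockdown HT-1080 fibrosarcoma cells was assessed by CellTiter-Glo after 48 h at 37 °C with titrated compound; concentration-effect curves were classified by fit quality and response size.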
# 12-LOX inh = Primary qHTS assay for inhibitors of human arachidonate 12S-lipoxygenase (ALOX12): Round 2 | Polyunsaturated fatty acid lipoxygenase ALOX12 (Homo sapiens), P18054 | purified 12hLO, xylenol orange hydroperoxide absorbance | Potency, µM (doses to about 108 µM), without a hit: top-dose activity change, negative = inhibition, actives largely listed as inhibitors | actives 1.1% (n = 580,000); further: potency means the concentration at half of the fitted maximal effect
# Target sequence (P18054 whole entry, looked up): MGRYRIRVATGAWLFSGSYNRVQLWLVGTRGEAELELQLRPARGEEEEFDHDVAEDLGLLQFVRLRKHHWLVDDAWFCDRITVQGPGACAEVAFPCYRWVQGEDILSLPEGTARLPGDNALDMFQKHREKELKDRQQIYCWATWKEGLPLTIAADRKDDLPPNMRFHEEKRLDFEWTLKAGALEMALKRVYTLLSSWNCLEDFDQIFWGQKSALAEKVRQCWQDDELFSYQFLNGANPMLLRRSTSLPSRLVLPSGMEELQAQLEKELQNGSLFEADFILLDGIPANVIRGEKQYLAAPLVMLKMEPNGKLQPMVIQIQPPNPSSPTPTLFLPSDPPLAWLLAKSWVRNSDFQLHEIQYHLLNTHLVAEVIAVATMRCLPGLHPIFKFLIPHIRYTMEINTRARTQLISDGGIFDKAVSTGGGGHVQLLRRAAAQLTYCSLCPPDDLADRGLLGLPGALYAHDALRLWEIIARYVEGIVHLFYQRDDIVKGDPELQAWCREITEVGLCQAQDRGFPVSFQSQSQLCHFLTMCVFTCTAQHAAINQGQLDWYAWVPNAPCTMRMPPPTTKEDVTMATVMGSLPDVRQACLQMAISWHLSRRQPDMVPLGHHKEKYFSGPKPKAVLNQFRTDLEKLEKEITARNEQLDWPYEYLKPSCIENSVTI
#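 Purified human 12hLO (150 nM final) in 25 mM Hepes, 0.01% Triton X-100, pH 7.0 was preincubated 15 min at room temperature with compound. Then 40 uM arachidonic acid was added, 30 min. Hydroperoxide was read by Fe-XO absorbance ratio 573/405 nm.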
# HT1080NT lethal = qHTS for induction of synthetic lethality in tumor cells producing 2HG: qHTS for the HT-1080-NT fibrosarcoma cell line; HT-1080-NT fibrosarcoma viability, CellTiter-Glo ATP luminescence, 48 h; Potency, µM (highest dose often 46.1 µM), for the others: at the top dose activity, negative = less viability, hits mostly cytotoxic; actives 1.6% (n = 360,000);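 further: NT is the 2HG producing partner of a matched IDH1 knockdown line; potency means the concentration at half of the fitted maximal effect; 0% = DMSO-treated cells and -100% = media-only wells without cells; nearly all actives have a fitted effect of over 55% in size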
#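 Read-out is CellTiter-Glo luminescence after 10 minutes at room temperature, following 48 hours' compound treatment of HT-1080-NT cells (750 cells/well, RPMI, 5% FBS, 37 degrees C).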
# IL-1B inflam inh = qHTS for Inhibitors of Inflammasome Signaling: IL-1-beta AlphaLISA Primary Screen; actives 4.7% (n = 360,000); activity change, % at 57.5 µM; THP-1 LPS/ATP IL-1B secretion, AlphaLISA, 16 h; active compounds read low; in the data active means activity change below about -50%; inconclusive means mostly about -30% to -49%
#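 THP-1 cells pretreated 1 hr with compounds (up to 57.5 uM final), then stimulated with LPS (250 ng/mL final) plus ATP (1.25 mM final); secreted IL-1B measured by AlphaLISA after 16 hr, decreased signal indicating inhibition.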
# TDP1 cell CPT = qHTS for Inhibitors of human tyrosyl-DNA phosphodiesterase 1 (TDP1): qHTS in cells in presence of CPT; chicken DT40 Tdp1-/-;hTDP1 cells + 20 nM CPT, ATP luminescence, 48 h; Potency, µM (doses to about 46.2 µM), for the others: at the highest dose activity change, negative = growth inhibition, usual class: inhibitors; actives 12% (n = 420,000); further: potency means the concentration at half of the fitted maximal effect; nearly all actives have a fitted effect of over 55% in size
#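 Chicken DT40 Tdp1-/- cells stably complemented with human TDP1 were seeded at 400 cells/well in medium containing 20 nM camptothecin, exposed to pin-transferred compounds, and grown at 37 °C for at least 48 hr. Viability was read as ATP luminescence.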
# TDP1 cell noCPT = qHTS for Inhibitors of human tyrosyl-DNA phosphodiesterase 1 (TDP1): qHTS in cells in absence of CPT; DT40 Tdp1-/- hTDP1 cells, no CPT, ATP luminescence, 48 h; Potency, µM (top dose mostly 46.2 µM), without a hit: top-dose activity change, negative = growth inhibition, hits mostly inhibitors; actives 15% (n = 420,000); AID 686978, 2013; further: potency means the concentration at half of the fitted maximal effect; nearly all actives have a fitted effect of over 55% in size
#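 A cellular qHTS used chicken DT40 cells lacking endogenous Tdp1 but carrying stably transfected human TDP1. Compounds were applied without camptothecin, and cell growth kinetics were judged by ATP-dependent luminescence after ≥48 hr.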
# * marks the source's active call; other numbers are inactive results; u = inconclusive; x = no result given; [ ] = remark or other dose. Only a selection was taken, and hits are over-represented in it overall. Unless noted, the call rests on the fitted dose curve; in most records, active means well fitted curve in the direction sought with a large enough effect; inconclusive means small, poorly fitted or top-dose-only effect, or another doubt; inactive means no such curve, though single readings can be large; an effect the other way counts as inactive or inconclusive. Unless noted, on the % scale 0 is the no-effect control and ±100 the full control effect.
SMILES,HT1080 IDH1KD tx,12-LOX inh,HT1080NT lethal,IL-1B inflam inh,TDP1 cell CPT,TDP1 cell noCPT
COc1ccc(N2CCN(C(=O)c3cc(=O)[nH]c4ccccc34)CC2)cc1,0%,8%,3%,23,5%,u
CN(CC1CCCCC1)C1CCc2ccccc2C1 (stereo not drawn),x,5%[176 µM],x,x,x,x
C[C@@H]1CN([C@@H](C)CO)C(=O)c2c(c3ccccc3n2C)-c2ccccc2CO[C@H]1CN(C)S(=O)(=O)c1ccc(C#N)cc1,-28%,u,-15%,-21,5%,u
Cc1ncc2c(n1)C[C@@H]1CC[C@H]2N1C(=O)c1ccccc1F,x,10%,x,x,x,x
O=C(NCCc1ccc(Cl)cc1)C(=O)NCC(c1cccs1)S(=O)(=O)c1cccs1 (stereo not drawn),x,-10%,x,x,u,13µM*
CCC(=NCc1ccco1)c1c(O)n(C)c(=O)n(C)c1=O,-3%,-12%,-21%,24,u,u
O=C(Nc1ccc(=O)n2c1[C@@H]1C[C@@H](CN(S(=O)(=O)c3ccccc3)C1)C2)c1ccccc1,x,21%,x,x,x,x
CC(=O)Nc1ccccc1C(=O)OCC(=O)c1ccc2c(c1)OCCO2,13%,2%,11%,9,5%,-2%
Cc1cccc(C)c1-n1nnnc1C(c1ccccc1OC(F)(F)F)N1CCC(n2c(=O)[nH]c3ccccc32)CC1 (stereo not drawn),-1%,1%,17%,-81*,8.2µM*,5.8µM*
CCCCN1CCC2(COC(=O)N2c2ccncc2)C1 (stereo not drawn),x,-16%[176 µM],x,x,x,x
O=S(=O)(NC[C@H]1C[C@@H]2CCN1C[C@@H]2CN1CCCC1)c1ccc(Cl)cc1,x,11%[176 µM],x,x,x,x
NC(Cc1ccc(O)cc1)C(=O)NN=Cc1ccc(N(CCCl)CCCl)cc1 (stereo not drawn),-9%,6%,u,-2,8.2µM*,13µM*
Cc1ccc(Cl)cc1N1CCN(C(=O)C2CCN(Cc3nc(-c4ccc(Cl)cc4)oc3C)CC2)CC1,x,u,x,x,u,15µM*
N=C1c2ccccc2CN1c1ccc(F)c([N+](=O)[O-])c1,-4%,-2%,-15%,-99*,u,u
CCCN(CCC)C(=O)C(CCC(=O)OCCCN1CCN(CCOC(=O)Cc2c(C)n(C(=O)c3ccc(Cl)cc3)c3ccc(OC)cc23)CC1)NC(=O)c1ccccc1 (stereo not drawn),x,u,x,x,13µM*,11µM*
CCCCOc1ccc(CNC(=O)c2cc3n(n2)CCCN(Cc2ccc(C)cc2)C3=O)cc1,x,-1%,x,x,21µM*,13µM*
COc1ccc(-c2cc([C@H]3CN4CC[C@H]3C[C@@H]4CNC(=O)c3ccc(C)cc3)n(C)n2)cc1,x,-18%,x,x,x,x
CC(C)NC(=O)NC[C@H]1C[C@@H]2CCN1C[C@@H]2CN1CCSCC1,x,74%[176 µM],x,x,x,x
Cc1cc(N2CCNC[C@@H]2C)ccc1N1CCN[C@@H](C)C1,x,45µM*,x,x,x,x
Cc1ccccc1-c1ccc2n(c1=O)C[C@H]1C[C@@H]2CN(C(=O)Nc2cccc(F)c2)C1,x,34%[176 µM],x,x,x,x
COc1cccc(-n2c(/C=C/c3ccccc3O)nc3ccccc3c2=O)c1,x,-2%,x,x,u,26µM*
COc1ccc(-n2nnnc2C(C2CC2)N2CCC(n3c(=O)[nH]c4ccccc43)CC2)cc1 (stereo not drawn),u,0%,u,u,u,u
S=P(NCCNP(=S)(N1CC1)N1CC1)(N1CC1)N1CC1,-3%,-17%,-6%,8,-59%,1.3µM*
CCN1CCN(C(=O)COc2ccc3c(=O)c(-c4ccccc4)coc3c2)CC1,x,2%,x,x,x,x
CCCc1[nH]nc2c1C(c1ccc(OC)c(Cn3nnc4ccccc43)c1)C(C#N)=C(N)O2 (stereo not drawn),4%,x,1%,2,26µM*,u
SMILES,HT1080 IDH1KD tx,12-LOX inh,HT1080NT lethal,IL-1B inflam inh,TDP1 cell CPT,TDP1 cell noCPT
CN1C2CCC1CC(OC(c1ccc(F)cc1)c1ccc(F)cc1)C2 (stereo not drawn),x,-25%,x,x,6.5µM*,7.3µM*
COc1cc2c(cc1O)[C@@H]1Cc3ccc(OC)c(O)c3CN1CC2,2.6µM*,3%,2.6µM*,19,4.6µM*,4.1µM*
COc1ccccc1C(=O)C1CCCN(Cc2cnc(C)s2)C1 (stereo not drawn),-3%,2%,-3%,19,u,21µM*
O=C(c1sc2cc(F)ccc2c1Cl)N1CCC2(CC1)OCCO2,x,7%,x,x,x,x
O=C(c1ccc(F)cc1)N1CCC(C(=O)O)(c2ccccc2)CC1,x,9%[6.33 µM],x,x,x,x
Clc1ccc(CCNCc2ccncc2)c(Cl)c1,1%,u,-5%,u,u,-27%
Fc1cccc(CNCCc2c[nH]c3ccccc23)c1,2%,0%,1%,u,u,u
Cc1cccc(CNCCc2c[nH]c3ccccc23)c1,u,45%,15µM*,-75*,16µM*,13µM*
CCOc1cc(CNC2CN3CCC2CC3)ccc1OCc1ccccc1Cl (stereo not drawn),x,-14%,x,x,x,x
CCn1ccnc1CN1CCCC(C(=O)c2cc(C)c(OC)c(C)c2)C1 (stereo not drawn),0%,-8%,0%,-10,u,21µM*
CCOC(=O)c1cccc(NC(=O)c2c(O)[nH]c(=O)[nH]c2=O)c1,-1%,u,-7%,-4,0%,-7%
CCOc1ccc(CCNC(=O)c2ccc(-n3c(C)cc4c3CCCC4)cc2)cc1OCC,x,30%,x,x,12µM*,12µM*
